Screening data deposited in PubChem by The Scripps Research Institute Molecular Screening Center.
PREPL inhibitor = human PREPL enzyme inhibition | recombinant PREPL, fluorescence polarization activity-based probe | inhibition, % at 5.96 µM | hit rate 0.68% among 320,000
Target sequence (Q4J6C6 whole entry, looked up): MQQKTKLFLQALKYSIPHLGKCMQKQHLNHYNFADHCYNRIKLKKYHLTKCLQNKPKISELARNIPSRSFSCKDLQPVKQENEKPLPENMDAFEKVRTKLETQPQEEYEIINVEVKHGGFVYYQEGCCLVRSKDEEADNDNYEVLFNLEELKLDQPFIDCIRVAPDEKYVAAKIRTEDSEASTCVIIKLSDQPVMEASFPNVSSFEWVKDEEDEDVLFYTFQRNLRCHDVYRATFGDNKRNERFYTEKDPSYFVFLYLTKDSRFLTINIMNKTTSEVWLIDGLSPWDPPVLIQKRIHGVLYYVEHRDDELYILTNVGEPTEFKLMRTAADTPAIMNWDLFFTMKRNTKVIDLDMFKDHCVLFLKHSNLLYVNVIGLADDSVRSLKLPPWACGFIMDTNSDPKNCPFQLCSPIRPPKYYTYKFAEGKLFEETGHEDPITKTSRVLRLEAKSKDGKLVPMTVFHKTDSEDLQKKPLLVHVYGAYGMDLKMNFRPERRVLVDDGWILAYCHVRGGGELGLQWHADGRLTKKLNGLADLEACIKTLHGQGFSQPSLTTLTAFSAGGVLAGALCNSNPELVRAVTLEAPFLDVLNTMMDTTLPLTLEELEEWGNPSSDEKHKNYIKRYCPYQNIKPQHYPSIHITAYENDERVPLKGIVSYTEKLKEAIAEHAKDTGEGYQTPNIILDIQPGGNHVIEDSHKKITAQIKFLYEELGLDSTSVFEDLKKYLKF
PME-1 inh = blocks human protein phosphatase methylesterase 1; inhibition, % at 5.9 µM; AID 2130; hit rate 0.53% among 320,000; Q9Y570; recombinant PME-1, FP-Rh probe fluorescence polarization;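 active means inhibition above the campaign mean of all compounds plus 3 SD, cut at about 26% in these data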;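 further: competitive labeling of PME-1 active site by serine hydrolase directed probe; inhibitors block probe labeling so polarization falls and inhibition rises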
LYPLA1 counter = blocks human lysophospholipase 1, a PME1 counter-screen; inhibition, % at 5.9 µM; hit rate 0.16% among 320,000; O75608; recombinant LYPLA1, FP-Rh probe fluorescence polarization;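 active means inhibition above the mean of all tested compounds plus 3 SD, set per campaign, cut at about 14% in these data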;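 further: inhibitors block serine hydrolase probe labeling of LYPLA1 so polarization falls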
LYPLA2 counter = LYPLA2 (human) inhibition in PME1 counter-screen. O95372. recombinant LYPLA2, FP-Rh probe fluorescence polarization. inhibition, % at 5.9 µM. hit rate 0.38% among 320,000;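 active means inhibition above the screen-wide mean plus 3 SD, limit set per campaign, cut at about 26% in these data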
Fam108B counter = blocks mouse Fam108B hydrolase in RBBP9 counter-screen | recombinant Fam108B, FP-Rh probe fluorescence polarization | inhibition, % at 9.51 µM | hit rate 0.33% among 300,000 | AID 1947;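 active means inhibition above the screen mean inhibition plus 3 SD, computed separately per campaign, cut at about 18% in these data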;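 further: inhibitors lower polarization as less probe binds the enzyme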
PREPL inh cf = human PREPL inhibition, confirmation; shares compounds with PREPL inhibitor; inhibition, % at 5.96 µM; recombinant PREPL, fluorescence polarization activity probe; hit rate 67% among 2,000
Large screens that a line does not name were inactive (follow-up assays come after a bar, where shown). This is a sample that favours compounds with a hit; in the whole collection about 1.3% have one here. Unless noted, no stated cut-off is given here; in the data, active means inhibition above about 43%; inactive means the rest.

c1ccc(Cn2nnnc2C(c2ccccc2)N2CCN(c3nc4ccccc4s3)CC2)cc1 (configuration not stated)	none
Oc1ccc(N2CCN(c3ccnc4cc(Cl)ccc34)CC2)cc1	none
N=C1/C(=C\c2ccc(OC(=O)c3ccccc3)cc2)C(=O)N=C2SC(N3CCOCC3)=NN12	PREPL inhibitor 61 | PREPL inh cf inactive
COC(=O)c1ccc(N2CCCCC2)c(NC(=O)c2ccco2)c1	none
COc1ccc([C@H]2CC(=O)C=C(c3cc4ccccc4c4ccccc34)C2)cc1	none (no result: Fam108B counter)
Cc1nc2ccc([N+](=O)[O-])cc2c(=O)n1Cc1cccc(Br)c1	PREPL inhibitor 45 | PREPL inh cf inactive
Cc1ccc(CN2CCSc3ccc(C(=O)NCC4CCCO4)cc32)cc1 (configuration not stated)	PREPL inhibitor 43 | PREPL inh cf inactive
CN1CCN(C(=O)C2=C[C@@H](c3ccc4c(c3)OCO4)C[C@@H](OCc3ccc(CO)cc3)O2)CC1	PREPL inhibitor 45 | PREPL inh cf 54
N#CC1=C(Nc2ccccc2)SC=C(c2ccc(F)cc2)N=C1N1CCOCC1	PREPL inhibitor 52 | PREPL inh cf inactive
CCN1CCN(c2cc(C)c3cc(NC(=O)CCC(=O)N4CCN(c5ccccc5)CC4)ccc3n2)CC1	PREPL inhibitor 49 | PREPL inh cf 47
O=[N+]([O-])c1cc(Cl)ccc1N1CCCC1	none
NCCCC[C@@H]1NC(=O)c2cc([N+](=O)[O-])cc(I)c2SC[C@@H](C(N)=O)NC(=O)[C@H](Cc2ccc(O)cc2)NC1=O	PREPL inhibitor 54 | PREPL inh cf 49
COc1ccc(CCn2c(C)cc(C(=O)CN3C(=O)C(=O)N(Cc4ccco4)C3=O)c2C)cc1	none (no result: Fam108B counter)
CCCCN1C(=N)N([C@@H](CCC)CN2CCC[C@H]2CN2C(N)=NC[C@@H]2Cc2ccccc2)C[C@H]1[C@H](C)CC	PREPL inhibitor 45 (no result: PME-1 inh, LYPLA1 counter, LYPLA2 counter, Fam108B counter) | PREPL inh cf 47
COc1ccc(-c2cn[nH]c2-c2ccc(OCc3ccccc3)cc2O)cc1OC	PREPL inhibitor 49.4 | PREPL inh cf inactive
C(=N\Nc1nc(Nc2ccccc2)nc(N2CCOCC2)n1)/c1c[nH]c2ccccc12	none
c1cncc(CNc2ccc3c(c2)OCO3)c1	PREPL inhibitor 44.4 | PREPL inh cf 52.4
Cc1nn2c(N)c(-c3ccccc3)cnc2c1-c1ccccc1	none
Cc1cc([N+](=O)[O-])nn1CCCC(=O)N1CCN(c2ccccc2)CC1	none
CCN1CCN(C(=O)c2sc3ncnc(N4CCc5ccccc5C4)c3c2C)CC1	none
Cc1ccc(C(=O)O)cc1NC(=S)NC(=O)c1ccc(-c2ccc(Cl)cc2)o1	none
COc1ccc(C(CCNCc2ccc(OC)c(OC)c2)c2ccc(F)cc2)cc1 (configuration not stated)	none
O=[N+]([O-])c1cccc(/C=C/c2nc[nH]c2[N+](=O)[O-])c1	PREPL inhibitor 45.1 | PREPL inh cf inactive
Cc1c(C(=O)N2CCN(Cc3ccc4c(c3)OCO4)CC2)sc2ncnc(N3CCN(c4ccccc4)CC3)c12	PREPL inhibitor 45 | PREPL inh cf 48
CCOc1cc(/C=C2/SC(=S)N(CC(=O)O)C2=O)ccc1OC(=O)c1cccs1	PREPL inhibitor 64.8 | PREPL inh cf 66.8
Cc1ccccc1OCCCC(=O)Nc1ccc(N2CCOCC2)cc1	PREPL inhibitor 50.4 | PREPL inh cf inactive
Fc1ccccc1NC(=S)NCc1ccc2c(c1)OCO2	none
CC[C@@H](C)[C@@H]1CN([C@@H](C)CN2CCC[C@H]2CN2C(N)=NC[C@@H]2Cc2ccccc2)C(=N)N1CCc1ccc(Cl)c(Cl)c1	PREPL inhibitor 52 (no result: PME-1 inh, LYPLA1 counter, LYPLA2 counter, Fam108B counter) | PREPL inh cf inactive
O=C(/C=C/c1cccc([N+](=O)[O-])c1)NCCSc1ccccc1	PREPL inhibitor 46.2 | PREPL inh cf inactive
COc1ccc(Nc2nc(N3CCCC3)c3ccccc3n2)cc1	PREPL inhibitor 76.8 | PREPL inh cf 62.5
CC(=O)NC1=C(Nc2ccc(N(C)C)cc2)C(=O)c2ccccc2C1=O	PREPL inhibitor 49.1 | PREPL inh cf inactive
O=C(c1ccccc1)c1ccc(C(=O)N2CCOCC2)cc1	none
